Laboratory results: the supplement of paper PMC6555819

How the values were obtained:
Test in all cases: PBM binding z-score (relative to random genomic background probes); higher = stronger binding; sequences stand for … in GC…GCGATTGACAGCGTAGAATGAAGG
[1] = system: FXR:RXRa (NR concentration 270 nM, RXRa partner concentration 90 nM)
Outline: (§1)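 Binding buffer was PBS pH 7.4 with 2% milk, 0.02% Triton X-100, 1 mM DTT, 0.2 mg/mL BSA and 0.4 mg/ml salmon testes DNA. In it, ligand-free nuclear receptor dimers were incubated 1 h on custom Agilent 4×180K protein-binding microarrays carrying double-stranded probes. Antibodies against each partner (one per run) detected binding, and z-scores were calculated against random background probes after regression normalization of scanned fluorescence.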

[2] = system: LXRa:RXRa (NR concentration 270 nM, RXRa partner concentration 90 nM)
Outline: as §1

[3] = system: LXRa homodimer (NR concentration 270 nM)
Outline: as §1

[4] = system: LXRb:RXRa (NR concentration 270 nM, RXRa partner concentration 90 nM)
Outline: as §1

[5] = system: LXRb homodimer (NR concentration 270 nM)
Outline: as §1

[6] = system: PPARa:RXRa (NR concentration 270 nM, RXRa partner concentration 90 nM)
Outline: as §1

[7] = system: PPARg:RXRa (NR concentration 180 nM, RXRa partner concentration 90 nM)
Outline: as §1

[8] = system: PPARg:RXRa 270nM:90nM, anti-RXR (NR concentration 270 nM, RXRa partner concentration 90 nM)
Outline: as §1

[9] = system: PPARg:RXRa 30nM:10nM, anti-RXR (NR concentration 30 nM, RXRa partner concentration 10 nM)
Outline: as §1

[10] = system: PPARg:RXRa 90nM:30nM, anti-RXR (NR concentration 90 nM, RXRa partner concentration 30 nM)
Outline: as §1

[11] = system: PPARg:RXRa DBDmut IVT, anti-RXR (DBD mutation: RXRa K156A/R161A, NR concentration 270 nM, RXRa partner concentration 90 nM)
Outline: as §1

[12] = system: PPARg:RXRa IVT, anti-PPARg (NR concentration 270 nM, RXRa partner concentration 90 nM)
Outline: as §1

[13] = system: PPARg DBDmut:RXRa IVT, anti-PPARg (DBD mutation: PPARg1 K132A/R137A, NR concentration 270 nM, RXRa partner concentration 90 nM)
Outline: as §1

[14] = system: PPARg DBDmut IVT, anti-PPARg (DBD mutation: PPARg1 K132A/R137A, NR concentration 270 nM)
Outline: as §1

[15] = system: PPARg homodimer (NR concentration 180 nM)
Outline: as §1

[16] = system: PXR:RXRa (NR concentration 270 nM, RXRa partner concentration 90 nM)
Outline: as §1

[17] = system: PXR homodimer (NR concentration 270 nM)
Outline: as §1

[18] = system: RARa:RXR (NR concentration 270 nM, RXRa partner concentration 90 nM)
Outline: as §1

[19] = system: RARa homodimer (NR concentration 270 nM)
Outline: as §1

[20] = system: RARb:RXRa (NR concentration 270 nM, RXRa partner concentration 90 nM)
Outline: as §1

Sequence	PBM binding z-score [1]	PBM binding z-score [2]	PBM binding z-score [3]	PBM binding z-score [4]	PBM binding z-score [5]	PBM binding z-score [6]	PBM binding z-score [7]	PBM binding z-score [8]	PBM binding z-score [9]	PBM binding z-score [10]	PBM binding z-score [11]	PBM binding z-score [12]	PBM binding z-score [13]	PBM binding z-score [14]	PBM binding z-score [15]	PBM binding z-score [16]	PBM binding z-score [17]	PBM binding z-score [18]	PBM binding z-score [19]	PBM binding z-score [20]
ACTAGCAGGCCAAGGGTCACTCAAGATTAGTCCG	2.48	2.76	0.0687	2.81	-0.402	4.43	7.75	7.53	7.41	8.63	0.983	4.06	-0.0619	-0.0525	2.65	3.21	-0.112	3.84	0.215	3.41
ACTAGCAGGCCAAGGGTCATTCAAGATTAGTCCG	3.35	3.46	1.07	3.3	-0.0105	4.72	7.69	7.28	5.9	7.5	0.965	3.72	0.143	-0.155	1.76	3.83	0.144	4.26	0.503	3.41
TCAGACAGGTGAAGGTGACTCAGGTACGCAGTCG	0.795	0.409	-0.133	0.864	0.128	1.58	0.781	2.13	3.51	2.83	2.42	1.7	0.953	0.0936	0.74	0.711	0.325	0.812	-0.0576	1.62
GTACCAAGGTGAATAGGTCGTCGATGAGTAGGCG	0.785	0.833	-0.158	0.527	-0.663	2.45	1.5	1.81	0.196	1.18	1.91	2.77	-0.404	-0.279	0.976	0.807	-0.119	1.9	0.0363	2.18
ACAGACAGGTGAGTGAAGGTATCTCAGCTGGACG	-0.3	-0.499	-0.504	-0.625	-0.39	0.116	0.581	-0.119	0.319	-0.0281	0.178	0.541	-0.168	-1.07	-0.226	-0.609	-0.293	-0.438	-0.61	0.255
TTACCAAGTTGAAAGGTCGTTGATGCACGCCTTG	2.79	2.74	0.48	2.17	-0.00674	3.78	4.15	5.58	3.84	5.07	0.565	1.78	-0.471	0.0768	1.5	3.35	0.56	4.05	0.532	2.34
ACTATTAGTTGACTTACGGCAACCGATACGACGC	0.213	0.066	0.174	0.412	0.908	-0.179	1.09	0.0509	0.212	0.113	-0.0111	0.189	0.614	1.35	0.496	-0.0445	-0.0464	0.256	0.942	0.199
ACTAGTTGGTCAGCTGAGGTCACAGACAATTCGG	2.95	3.29	1.84	3.27	0.184	3.71	1.72	2.16	0.454	1.43	1.59	2.68	0.63	0.453	2.49	5.14	1.43	4.65	0.482	3.48
GCAGACAGGTGAAACCCAGGTAACTCAGGGTGGC	0.292	-0.00475	-0.738	-0.364	-0.909	0.818	0.657	-0.0881	-0.673	-0.524	0.362	0.476	-0.384	-0.363	-0.871	-0.19	-0.863	0.261	-1.14	0.645
ATCTCTAGGTAAAGATAGTTCAGTGAATGCAAAT	0.206	4.16	0.484	0.65	0.725	0.625	0.646	0.562	1.03	0.949	2.16	1.66	1.03	1.61	0.566	0.795	0.763	0.643	0.47	0.654
AGAATGAGGTTATACGTAGATCAGGGAAGAAAGT	2.37	1.99	0.0175	1.7	0.71	3.18	2.1	2.02	0.854	1.48	4.01	1.92	0.956	1.16	0.9	1.2	0.682	1.82	0.738	1.54
CCTGCTAGGTCATGGCCAGCTAATCTACAGTATG	3.55	2.55	0.0955	1.76	-0.401	3.99	2.7	3	0.634	2.16	4.25	3.91	0.0686	-0.931	0.851	1.27	-0.389	2.49	-0.572	3.98
ATCGAAAGGTCGAAGTGAGTATAGAGAAAGGGAA	3.94	3.53	0.221	2.69	0.919	4.23	2.38	3.01	1.33	2.56	0.215	1.01	1.1	1.1	1.21	2.16	0.245	2.76	1.12	3.55
TCTAGTTGGTCAGGGAGGTCACACACGACGGGTA	3.15	3.3	2.44	3.24	1.66	3.72	2.28	3.13	3.27	3.23	2.21	3.14	0.418	0.586	2.66	4.14	1.55	4.2	1.51	3.63
ATATGTAGGTTATCGGCTCATTCAGTTTGCGCAT	0.488	0.867	0.283	0.755	1.03	2.6	4.14	3.87	1.47	3.4	6.92	6.58	2.28	1.66	1.39	0.282	0.405	0.31	1.01	0.662
GCTCGGAGGACAAGGTCAGAACTTTGTCCGTAGA	1.86	1.64	-0.253	1.31	-0.462	2.22	0.592	1.57	0.0801	0.802	-0.664	0.754	-0.824	-0.981	0.718	1.87	-0.398	2	-0.812	3.2
TCGAGTAGGTTAGTCGGGGCATTAAGCCAACATA	-0.0253	-0.0214	-0.347	0.387	-0.774	0.728	0.0278	0.922	1.05	1.18	2.22	1.85	-0.456	0.127	0.173	0.149	-0.182	0.471	-0.436	0.306
GCGACTGGGGCATCAGCAGGTTACCATAACTTAA	0.0865	0.156	0.0275	0.704	-0.886	1.33	1.21	1.03	0.757	0.397	3.62	3.27	0.296	-0.965	0.771	-0.0761	-0.654	0.57	-0.145	0.697
TAGCCTAGGTCATTGGGCCAGGATAGTACGCATC	3.92	3.17	0.159	1.47	-0.488	3.6	3.36	3.58	0.83	2.29	2.04	3.75	0.235	0.25	0.798	1.05	-0.39	1.99	-0.0581	3.49
